ROS inducer = ROS inducers in U2OS cancer cells, primary screen, cell-based, H2DCF-DA fluorescence; U2OS ROS induction; ROS induction (% of piperlongumine), % at 10 µM; 46,000 tested, 2% active; AID 624156, 2012; in the data active = ROS induction above about 79%, passing the limit was not always enough;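 note: 0% = DMSO vehicle median and 100% = reference compound median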
An asterisk follows results filed as active. Shown is part of a subset that was picked to be rich in hits.

SMILES	ROS inducer
C[C@H](CO)N1C[C@H](C)[C@H](CN(C)C(=O)Nc2ccc3c(c2)OCO3)Oc2c(NC(=O)Nc3ccc(C(F)(F)F)cc3)cccc2C1=O	23
Cc1noc(C)c1NC(=O)Nc1cccc2c1O[C@H](CN(C)Cc1ccc(Oc3ccccc3)cc1)[C@@H](C)CN([C@@H](C)CO)C2=O	88*
COc1cc(OC)c(NC(=O)c2c(C)nn(-c3ccccc3)c2-n2cccc2)cc1Cl	26
C[C@@H]1CN([C@H](C)CO)C(=O)c2cccc(NC(=O)Nc3cccc4ccccc34)c2O[C@@H]1CN(C)S(=O)(=O)c1ccc(F)cc1	8
C[C@H](CO)N1C[C@H](C)[C@H](CN(C)S(=O)(=O)c2cccs2)OCc2cn(nn2)CCCC1=O	28
C[C@@H]1CN([C@H](C)CO)C(=O)Cc2cc(NS(=O)(=O)c3cn(C)cn3)ccc2O[C@H]1CN(C)Cc1ccc(-c2ccccc2)cc1	33
NC(=O)NCC#Cc1ccc2c(c1)[C@]1(C(=O)N2)[C@H](c2ccccc2OCCO)N2[C@H](c3ccccc3)[C@H](c3ccccc3)OC(=O)[C@H]2[C@@H]1C(=O)NC[C@H](O)c1ccccc1	6
CN1CCN(CCOc2ccccc2)CC1	19
CCc1ccc(OCCSc2nc(C)cc(=O)[nH]2)cc1	-3
C[C@H](CO)N1C[C@H](C)[C@H](CN(C)S(=O)(=O)c2cn(C)cn2)Oc2ncc(C#Cc3ccc(C(F)(F)F)cc3)cc2C1=O	7
Cc1nc(Oc2ccc(Cl)cc2)c(C(=O)O)c(C)c1Cl	16
CC(=O)OCC(=O)Nc1ccccc1C#N	-9
COC(=O)c1cc(-c2ccccc2)sc1NC(=S)Nc1cn(C)nc1C	18
Cc1cc(C)c2c(-n3cccc3)c(C(=O)N(C)Cc3ccccc3)sc2n1	60
Cc1cc(C)cc(CC2CC(=O)N(CCc3ccc4c(c3)OCO4)C2=O)c1 (stereo unspecified)	-2
C[C@H](CO)N1C[C@H](C)[C@@H](CN(C)Cc2ccc(Oc3ccccc3)cc2)Oc2c(NC(=O)c3cnccn3)cccc2C1=O	134*
COc1ccc(OC)c(S(=O)(=O)N(C)c2ccccc2C(=O)O)c1	-10
Cc1ccc(S(=O)(=O)N(C)C[C@H]2Oc3ccc(NC(=O)Nc4ccc(C(F)(F)F)cc4)cc3CC(=O)N([C@H](C)CO)C[C@H]2C)cc1	14
C[C@@H]1CN([C@@H](C)CO)C(=O)c2cc(NC(=O)Nc3cccc4ccccc34)ccc2O[C@H]1CN(C)S(=O)(=O)c1ccc(F)cc1	5
Nc1ncc(Br)cc1S(=O)(=O)NCCC(=O)Nc1ccc(Cl)cc1	-10
CC(C)NC(=O)Nc1ccc2c(c1)C(=O)N([C@@H](C)CO)C[C@@H](C)[C@H](CN(C)Cc1ccc(C(F)(F)F)cc1)O2	0
COc1ccc([Si](C)(C)[C@H]2[C@H](CCn3cc(CCO)nn3)O[C@@]3(C(=O)N(Cc4ccc(N5CCOC5=O)cc4)c4ccccc43)[C@@H]2C)cc1	145*
CCN(CC)c1ccc(/C=N/NC(=O)CCCCCCC(=O)Nc2ccccc2O)c(O)c1	-7
COc1ccc(S(=O)(=O)Nc2ccc3c(c2)C(=O)N([C@@H](C)CO)C[C@@H](C)[C@@H](CN(C)Cc2ccc(-c4ccccc4)cc2)O3)cc1	21
NC(=O)[C@H]1[C@@H]2C(=O)O[C@@H](c3ccccc3)[C@@H](c3ccccc3)N2[C@@H](c2ccc(OCCO)cc2)[C@]12C(=O)Nc1ccc(C#CC3=CCCCC3)cc12	28
SMILES	ROS inducer
COc1ccc([Si](C)(C)[C@H]2[C@H](CCO)O[C@@]3(C(=O)N(Cc4ccccc4)c4ccc(N5CCCCC5=O)cc43)[C@@H]2C)cc1	51
CCC(C)S(=O)(=O)c1oc(-c2ccc(C)cc2)nc1S(=O)(=O)c1ccccc1 (stereo unspecified)	219*
C=CCN1Cc2ccccc2[C@@H]2OC(c3ccc(OCCCO)cc3)=N[C@]2(Cc2ccccc2)C1=O	36
C[C@H](CO)N1C[C@H](C)[C@H](CN(C)C(=O)Nc2ccc3c(c2)OCO3)Oc2ccc(NC(=O)Nc3cccc4ccccc34)cc2C1=O	79*
N#CCC(=O)NCc1ccccn1	-3
C[C@H]1CN([C@@H](C)CO)C(=O)c2cccc(NC(=O)C3CCOCC3)c2O[C@H]1CN(C)Cc1ccc(Cl)c(Cl)c1	-9
O=C(c1ccccc1Cl)N1CCN(c2ccc([N+](=O)[O-])c(NCc3cccnc3)c2)CC1	79*
COc1ccc(CN2C(=O)[C@@H]3[C@H]4C(=O)O[C@H](c5ccccc5)[C@@H](C)N(C)C(=O)CC/C=C/[C@H]4O[C@@]34C=CCN(Cc3ccccc3)C(=O)[C@@H]24)cc1	122*
C[C@@H]1CN([C@H](C)CO)C(=O)c2cc(NS(=O)(=O)c3ccc(Cl)cc3)ccc2O[C@H]1CN(C)CC1CCCCC1	19
CSc1ccccc1NC(=O)c1cnn2c(C(F)(F)F)cc(-c3ccco3)nc12	171*
CCc1c(C)nc(SCC(=O)Nc2ccc(C(=O)OC)cc2)[nH]c1=O	4
C[C@@H]1CN([C@H](C)CO)C(=O)c2cc(NC(=O)Nc3ccc(C(F)(F)F)cc3)ccc2O[C@H]1CN(C)C(=O)Nc1ccc2c(c1)OCO2	-9
CNC[C@@H]1Oc2ccc(NS(=O)(=O)c3c(C)noc3C)cc2CC(=O)N([C@H](C)CO)C[C@@H]1C	-6
Cc1ccccc1NC(=O)COc1ccc(C)c([N+](=O)[O-])c1	114*
CCC(Sc1nc(Nc2ccc(F)cc2)c2ccccc2n1)C(=O)Nc1ccc2c(c1)OCO2 (stereo unspecified)	118*
Cc1ccc(S(=O)(=O)Nc2ccc3c(c2)C(=O)N([C@@H](C)CO)C[C@H](C)[C@@H](CN(C)S(=O)(=O)c2cccs2)O3)cc1	23
C[C@H](CO)N1C[C@H](C)[C@H](CN(C)S(=O)(=O)c2ccc(Cl)cc2)Oc2ccc(NC(=O)Nc3ccccc3)cc2CC1=O	5
Cc1cccc(C(=O)Nc2cccc(OCC(=O)O)c2)c1	-9
O=C(c1ccco1)N1CCc2sccc2C1c1ccc(OC(F)(F)F)cc1 (stereo unspecified)	21
O=C(Nc1ccc(-c2nc3ccccc3[nH]2)cc1)c1ccc(-c2ccccc2)cc1	-7
C[C@H](CO)N1C[C@H](C)[C@H](CN(C)S(=O)(=O)c2cccs2)Oc2ccc(NC(=O)Cc3ccccc3)cc2CC1=O	-1
COc1ccc(NC(=O)N(C)C[C@@H]2Oc3ncc(C#CCN(C)C)cc3C(=O)N([C@H](C)CO)C[C@@H]2C)cc1	-6
Cc1cc(C)c2nc(NC3=NC(c4ccccc4)CC(=O)N3)nc(C)c2c1 (stereo unspecified)	114*
C[C@H]1CN([C@@H](C)CO)C(=O)Cc2cc(NS(=O)(=O)c3ccccc3)ccc2O[C@H]1CN(C)Cc1ccc(Oc2ccccc2)cc1	17
C[C@H](CO)N1C[C@H](C)[C@@H](CN(C)Cc2ccc(-c3ccccc3)cc2)Oc2c(NC(=O)c3cnccn3)cccc2C1=O	45
SMILES	ROS inducer
COc1ccc(OC)c(S(=O)(=O)N(C)CC(=O)Nc2ccc(F)c(Cl)c2)c1	-5
CC(=O)c1ccc(NC(=O)c2ccc(CSc3ccccn3)cc2)cc1	-13
COCCOC(=O)N1C(=O)[C@@]2(c3cc(C#CCC(C(=O)OC)C(=O)OC)ccc31)[C@H](C(=O)N1CCc3cc(OC)c(OC)cc3C1)[C@H]1C(=O)O[C@H](c3ccccc3)[C@H](c3ccccc3)N1[C@@H]2c1ccc(O)cc1	1
O=C(CSc1ncnc2scc(-c3ccccc3)c12)Nc1cccc(Cl)c1Cl	5
COc1ccc(-c2nn3c(Cn4cnc5ccccc54)nnc3s2)cc1OC	12
COc1cccc(CNC(=O)c2cnn3c(C)c(Cc4c(C)cc(C)cc4C)c(C)nc23)c1	142*
S=C(NCc1ccccc1)NC(Cc1ccccc1)c1ccccc1 (stereo unspecified)	-13
